What all share (settings): concentration: 10 µM; 24 h
The test system of assay [1] is HCC1569. The experiment in a line: cell number relative to DMSO (% of DMSO); higher = more cells (less growth inhibition / toxicity). In a few lines:
(§1)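 Cells were seeded at 800 per well in 384-well plates with RPMI containing 10% FBS; both HCC1569 and TDF lines were used. Compounds were added at 10 µM for 24 h at 37 °C, in triplicate, before fixation in 3.7% formaldehyde and staining with a rabbit anti-H1.0 antibody, an AlexaFluor 647 secondary and DAPI. H1.0 nuclear intensity or cell number is reported as percent of the plate control using the median of replicates, and HCC1569 values were smoothed for positional effects.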

The test system of assay [2] is TDF. The assay is described as above. A digest of the protocol: as §1
The test system of assay [3] is TDF. The experiment in a line: H1.0 immunofluorescence intensity relative to DMSO (% of DMSO); higher = stronger H1.0 induction, active = 120 or more. In a few lines:
as §1

The test system of assay [4] is HCC1569. Description: H1.0 immunofluorescence intensity relative to DMSO (% of DMSO); higher = stronger H1.0 induction, active = 140 or more. In a few lines:
as §1
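For H1.0 immunofluorescence intensity relative to DMSO in this document: TDF is a line of transformed human dermal fibroblasts of mesenchymal origin.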
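For cell number relative to DMSO in this document: TDF denotes transformed human dermal fibroblasts of mesenchymal origin.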

Consider `CNC(=O)Oc1ccc2c(c1)C1(C)CCN(C)C1N2C` (single isomer, unassigned; (-)) [(-)-Physostigmine], for which the cell number with HCC1569 [1] was 98.8; in the assay with TDF [2], 118. The H1.0 immunofluorescence intensity is 96.7 (inactive) with TDF [3] and 94.3 (inactive) in the assay with HCC1569 [4].

As for `CN(C)C(=O)Oc1cccc([N+](C)(C)C)c1.[Br-]` [Neostigmine bromide], the cell number came to 107 in the assay with HCC1569 [1] and 98.4 in the assay with TDF [2]. The values for the H1.0 immunofluorescence intensity in the assay on TDF [3] and in the assay with HCC1569 [4] were 89.5 (inactive) and 89.4 (inactive), respectively.

Regarding `C[N+]1(C)CCOC(O)(c2ccc(-c3ccc(C4(O)C[N+](C)(C)CCO4)cc3)cc2)C1.[Br-].[Br-]` (stereo not drawn) [Hemicholinium-3], the cell number with HCC1569 [1] was determined as 100; with TDF [2], 106. Further, the figures for the H1.0 immunofluorescence intensity in the assay on TDF [3] and with HCC1569 [4] were 92 (inactive) and 87.8 (inactive), respectively.

For the compound `CCC(C(=O)O)C1OC(C(C)C(O)C(C)C(=O)C(CC)C2OC3(C=CC(O)C4(CCC(C)(C5CCC(O)(CC)C(C)O5)O4)O3)C(C)CC2C)C(C)CC1C` (stereo not drawn) [Narasin], the cell number in the assay with HCC1569 [1] came out at 67.3; in the assay with TDF [2] it was 84.4. Also, the H1.0 immunofluorescence intensity in the assay on TDF [3] is 112 (inactive); in the assay with HCC1569 [4], 159 (active).

Turning to `COc1ccc(-n2nc(C(F)(F)F)cc2-c2ccc(Cl)cc2)cc1`, the cell number in the assay on HCC1569 [1] was found to be 104; in the assay with TDF [2], 106. The H1.0 immunofluorescence intensity in the assay with TDF [3] is 87.5 (inactive); with HCC1569 [4], 90.3 (inactive).

Turning to `CC[NH+](CC)CC.Nc1ncnc2c1ncn2C1OC2COP([O-])(=S)OC2C1O` (stereo not drawn) [Rp-cAMPS triethylamine], the figures for the cell number in the assay with HCC1569 [1] and with TDF [2] were 103 and 113, respectively. Also, the figures for the H1.0 immunofluorescence intensity in the assay with TDF [3] and in the assay on HCC1569 [4] were 86 (inactive) and 88.3 (inactive), respectively.

For `COc1ccc2c(c[n+](C)c3c4cc5c(cc4ccc23)OCO5)c1OC.[Cl-]` [Chelerythrine Chloride], the cell number turned out to be 90.9 in the assay with HCC1569 [1] and 98.2 in the assay with TDF [2]. The H1.0 immunofluorescence intensity is 94 (inactive) in the assay on TDF [3] and 123 (inactive) with HCC1569 [4].

The record behind these values is the supplement of paper PMC7156485.
